Consider 8 compounds from PubChem BioAssay (NCI).

This is part of a sample that, as a whole, favours compounds with a hit. Of some 83,000 tested, about 20% had one in any assay.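 Plates (96-well) were seeded with cells, treated with compound at one concentration, and incubated for 48 hours before percent growth was determined.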 A number with no mark means an inactive call. Active and inactive are the calls of the source. The calls were made as follows: active = growth percent below 10; inactive = the rest.

What all share (assay): NCI-60 one-dose screen, 48 h (100 = growth as untreated, 0 = no growth, -100 = all killed)
One test deals with HT29 colon. The following applies: 10 µM unless noted.
The next test concerns SNB-75 CNS. The note with it: 10 µM unless noted.
A further test concerns SNB-19 CNS. The following applies: 10 µM unless noted.
Another test concerns U251 CNS. The note with it: 10 µM unless noted.
Another test concerns PC-3 prostate. The note with it: 10 µM unless noted.
A further test relates to UACC-62 melanoma. The note with it: 10 µM unless noted.
Another test has as its system LOX IMVI melanoma. The note with it: 10 µM unless noted.
A further test has as its system SK-MEL-28 melanoma. The following applies: 10 µM.
A further test has as its system SK-MEL-2 melanoma. The following applies: 10 µM unless noted.
A further test relates to EKVX NSCLC. The note with it: 10 µM unless noted.
The test system of the next test is SN12C renal. The note with it: 10 µM unless noted.
Another test concerns UO-31 renal. The note with it: 10 µM unless noted.
The subject of the next test is TK-10 renal. The note with it: 10 µM unless noted.
For another test, the system named is ACHN renal. The following applies: 10 µM unless noted.
Another test deals with CAKI-1 renal. The note with it: 10 µM unless noted.
The next test has as its system A498 renal. The note with it: 10 µM unless noted.
The next test deals with CCRF-CEM leukemia. The following applies: 10 µM unless noted.
A further test has as its system MOLT-4 leukemia. The following applies: 10 µM unless noted.
A further test deals with SR leukemia. The following applies: 10 µM unless noted.
The subject of a further test is SK-MEL-5 melanoma. The following applies: 10 µM unless noted.

Consider `N[C@@H](CC/[N+]([O-])=N/O)C(=O)O`, for which the growth in the test with HT29 colon is 99.8%; in the test with SNB-75 CNS, 113%; in the test with SNB-19 CNS, 97.8%; in the test on U251 CNS, 94.9%; in the test with PC-3 prostate, 102%; in the test on UACC-62 melanoma, 98.4%. In addition, the growth in the test on LOX IMVI melanoma is 104%; in the test on SK-MEL-28 melanoma, 106%; in the test with SK-MEL-2 melanoma, 107%; in the test with EKVX NSCLC, 89.3%; in the test with SN12C renal, 101%; in the test on UO-31 renal, 94.9%. Also, the growth in the test with TK-10 renal is 104%; with ACHN renal, 105%; with CAKI-1 renal it was 97.6%; with A498 renal, 111%; in the test with CCRF-CEM leukemia, 105%; with MOLT-4 leukemia it was 104%. In addition, the growth in the test with SR leukemia was 126%.
Consider `COc1ccc(-c2nocc2-c2cccs2)cc1`, for which the growth in the test on HT29 colon was 114%; in the test with SNB-75 CNS it was 89.4%; in the test on SNB-19 CNS it was 102%; in the test with U251 CNS, 110%; in the test with PC-3 prostate, 101%; in the test on UACC-62 melanoma it was 93.3%. Also, the growth was 108% in the test on LOX IMVI melanoma; 103% in the test on SK-MEL-28 melanoma; 103% in the test with SK-MEL-2 melanoma; 91.6% in the test with EKVX NSCLC; 103% with SN12C renal; 88.2% in the test on UO-31 renal. The growth in the test with TK-10 renal was 104%; with ACHN renal it was 103%; with CAKI-1 renal, 89.8%; with A498 renal, 107%; with CCRF-CEM leukemia, 105%; in the test on MOLT-4 leukemia, 108%. In addition, the growth in the test on SR leukemia is 128%.
`CC(C)CCOc1ccc(-c2n[nH]c(C(F)(F)F)c2-c2cncc(C#N)c2)c(O)c1`: the growth is 48.9% in the test on HT29 colon; 30.1% in the test on SNB-75 CNS; 13.1% with SNB-19 CNS; 2.85% (active) in the test on U251 CNS; 1.74% (active) with PC-3 prostate; 17.5% in the test on UACC-62 melanoma. The growth in the test on LOX IMVI melanoma was 5.15% (active); with SK-MEL-28 melanoma, 33.7%; in the test on SK-MEL-2 melanoma, -13.8% (active); in the test on EKVX NSCLC, 3.52% (active); in the test on SN12C renal, 3.81% (active); with UO-31 renal, 3.89% (active). Further, the growth with TK-10 renal is 11.4%; with ACHN renal, 8.84% (active); in the test with CAKI-1 renal it was 9.47% (active); with A498 renal, -25.5% (active); in the test on CCRF-CEM leukemia, 6.67% (active); with MOLT-4 leukemia, 23%. Further, the growth in the test with SR leukemia is 33.7%.
On to `O=C(Nc1ncc(Cc2cccc(C(F)(F)F)c2)s1)C1COc2ccccc2O1` (stereo unspecified), for which the growth was 84.9% with HT29 colon; 83.3% with SNB-75 CNS; 89.9% with SNB-19 CNS; 83.8% in the test on U251 CNS; 89.8% in the test on SK-MEL-5 melanoma; 65.3% in the test on UACC-62 melanoma. Moreover, the growth in the test with LOX IMVI melanoma was 94.8%; with SK-MEL-28 melanoma, 87.5%; in the test with SK-MEL-2 melanoma it was 88%; in the test on EKVX NSCLC, 75.5%; in the test on SN12C renal it was 88.8%; in the test on UO-31 renal, 73.7%. In addition, the growth with TK-10 renal is 97.1%; in the test with ACHN renal, 97.4%; with CAKI-1 renal, 84.2%; in the test with A498 renal, 106%; with CCRF-CEM leukemia, 86.7%; with MOLT-4 leukemia it was 80.2%. Further, the growth with SR leukemia was 106%.
For `COc1cc2c(cc1OC)C(=O)C(CC1CCN(C(=O)Nc3ccc(C)cc3)CC1)C2` (stereo unspecified), the growth in the test with HT29 colon was 107%; in the test on SNB-75 CNS it was 88.4%; in the test with SNB-19 CNS it was 95.2%; in the test with U251 CNS, 106%; in the test on PC-3 prostate, 88.6%; in the test with UACC-62 melanoma, 79.9%. In addition, the growth in the test on SK-MEL-28 melanoma is 99.1%; with SK-MEL-2 melanoma it was 97.9%; with EKVX NSCLC, 90.9%; in the test on SN12C renal, 92.5%; in the test on UO-31 renal it was 60.4%; in the test with TK-10 renal, 116%. Also, the growth with ACHN renal is 93.6%; with CAKI-1 renal it was 83.7%; with A498 renal, 69.4%; with CCRF-CEM leukemia, 97.8%; in the test with MOLT-4 leukemia it was 102%; with SR leukemia it was 112%.
For `CCn1c(Cc2ccccc2Nc2c(Cl)cccc2Cl)nnc1SCC(=O)NN1C(=O)/C(=C/c2cccc(OC)c2OC)SC1=S`, the growth with HT29 colon was 113%; in the test with SNB-75 CNS, 87.3%; with SNB-19 CNS it was 91.2%; in the test with U251 CNS, 90.1%; in the test on SK-MEL-5 melanoma, 97.1%; with UACC-62 melanoma, 96.6%. The growth is 92% in the test with LOX IMVI melanoma; 104% with SK-MEL-28 melanoma; 96.7% in the test with SK-MEL-2 melanoma; 93.2% in the test with EKVX NSCLC; 95% in the test with SN12C renal; 77.3% in the test with UO-31 renal. For the same compound, the growth in the test on TK-10 renal was 108%; with ACHN renal, 96.9%; in the test with CAKI-1 renal, 94.1%; in the test with A498 renal, 103%; in the test with CCRF-CEM leukemia, 96.6%; in the test on MOLT-4 leukemia it was 95.8%. Moreover, the growth in the test on SR leukemia was 102%.
On to `COC(=O)C1=Nc2ccc(F)cc2/C1=C/c1sc(=S)[nH]c1O`, for which the growth is 8.16% (active) with HT29 colon; 11.6% in the test on SNB-75 CNS; 30.4% in the test with SNB-19 CNS; 8.56% (active) in the test with U251 CNS; -41% (active) in the test with SK-MEL-5 melanoma; 53.6% with UACC-62 melanoma. The growth with LOX IMVI melanoma is 13%; with SK-MEL-28 melanoma, 59.4%; in the test with SK-MEL-2 melanoma, 39.5%; in the test with EKVX NSCLC, 36.8%; with SN12C renal, 27.3%; with UO-31 renal, 14.7%. For the same compound, the growth was 56% in the test with TK-10 renal; 25.1% in the test on ACHN renal; 20% with CAKI-1 renal; 25.7% with A498 renal; 11.9% in the test with CCRF-CEM leukemia; 13.7% in the test with MOLT-4 leukemia. For the same compound, the growth with SR leukemia was 22.3%.
As for `CCCc1c(C)c2sc(=O)[nH]c2[nH]c1=O`, the growth was 110% in the test with HT29 colon; 99.1% with SNB-75 CNS; 101% in the test on SNB-19 CNS; 99.5% with U251 CNS; 100% with SK-MEL-5 melanoma; 105% with UACC-62 melanoma. The growth is 100% in the test with LOX IMVI melanoma; 110% with SK-MEL-28 melanoma; 108% in the test with SK-MEL-2 melanoma; 98.8% in the test with EKVX NSCLC; 107% with SN12C renal; 94.8% in the test with UO-31 renal. Besides, the growth in the test on TK-10 renal was 110%; in the test on ACHN renal it was 106%; in the test with CAKI-1 renal, 99%; with A498 renal it was 112%; in the test on CCRF-CEM leukemia, 124%; in the test on MOLT-4 leukemia, 106%. Moreover, in the test on SR leukemia, the growth was 109%.
